According to PubChem BioAssay (NCATS):
Unmarked numbers belong to inactive results. Results filed as inconclusive are left out. A call without a number means that no potency is given here. Activity calls are given as the source filed them. Unless noted, the call rests on the fitted dose curve; in most records, active means well fitted curve in the direction sought with a large enough effect; inconclusive means small, poorly fitted or top-dose-only effect, or another doubt; inactive means no such curve, though single readings can be large; an effect the other way counts as inactive or inconclusive.

Assays:
[1] = target: Cytochrome P450 1A2 (Homo sapiens) (UniProt P05177); assay: p450-cyp1a2 (AID 410; calls by dose curve; further: potency means the concentration at half of the fitted maximal effect); conditions: recombinant CYP1A2, luciferin-ME demethylation, luminescence; series mostly up to 57 µM
Summary of the method: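 Luminescent demethylation readout: Luciferin-ME (100uM, equal to Km) turned over by 20nM CYP1A2 for 60 min at room temperature after NADPH regeneration addition, following 10 min compound preincubation. Normalization used 57 uM furafylline as full inhibition.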

[2] = NFAT Signaling Pathway (AID 444; active means well fitted curve in either direction with a large enough effect, not every such curve was filed as active;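 further: carbachol stimulus at about its EC50 of 1 µM final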); conditions: Jurkat NFAT-bla M1, carbachol, beta-lactamase ratio, 5 h
Summary of the method: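 Read-out: CCF4 FRET ratio (460 nm/530 nm) after 1 h RT dye loading, used for %activity and AC50 from titration series. Cells: Jurkat NFAT-β-lactamase/M1 line, treated with compound plus 1 uM carbachol for 5 h, 37 °C.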

[3] = Stat Signaling Pathway (AID 446; active means well fitted curve in either direction with a large enough effect, not every such curve was filed as active;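 further: ME-180 cervical cancer cells given 40 pM IL-6 alongside compound; SIE-controlled beta-lactamase reporter measured as 460/530 nm FRET emission ratio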); conditions: ME-180 SIE beta-lactamase reporter, IL-6 stimulated, 5 h
Summary of the method: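 Emission at 460 and 530 nm (excitation 405 nm) reports SIE-controlled beta-lactamase in ME-180 cells. Cells received compound with 40 pM IL-6 for 5 hrs at 37 C; data scaled between 300 pM IL-6 and 125 nM JAK-inhibitor controls.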

[4] = target: Glucocorticoid receptor (Homo sapiens) (UniProt P04150); assay: GR-GFP Redistribution (AID 450;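 active means compounds whose dose series gives a full or clear partial fitted curve of increased nuclear translocation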; further: potency means the concentration at half of the fitted maximal effect); conditions: U2OS GR-GFP nuclear translocation, laser cytometry, 2 h
[5] = target: Glucocorticoid receptor (Homo sapiens) (UniProt P04150); assay: GR-EFC Redistribution (AID 451; calls by dose curve; further: potency means the concentration at half of the fitted maximal effect); conditions: CHO-K1 GR-EFC translocation, beta-gal luminescence, 2 h
Summary of the method: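 Translocation of GR-ED fusion to nuclear EA restores b-gal, read by luminescence after 1 h room-temperature detection. Engineered CHO-K1 biosensor cells, 1,000/well, exposed 2 h at 37 C to titrations up to 46 uM final.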

[6] = target: 3',5'-cyclic-AMP phosphodiesterase 4B (Homo sapiens) (UniProt Q07343); assay: qHTS Assay for Inhibitors of PDE-IV (AID 607; active means well fitted activation curve with a large enough effect in the main read-out, with a control signal flat, not every such curve was filed as active); conditions: HEK293 ACTOne CNG channel cells, membrane potential fluorescence; series mostly up to 22.9 µM
Summary of the method: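 The readout is membrane depolarisation from a cAMP-sensing CNG channel, detected with a potential dye at ex 535/em 590. Cells were HEK293-derived (endogenous PDE-IV) at 1000 cells/well, titrated up to 22.9 uM final.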

[7] = target: Guanine nucleotide-binding protein G(i) subunit alpha-1 (Homo sapiens) (UniProt P63096); assay: qHTS Assay for Inhibitors of RGS12 GoLoco Motif Activity (Green Fluorophore) (AID 879); conditions: Galphai1/FITC-RGS12 GoLoco peptide, fluorescence polarization; series mostly up to 57.1 µM;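 further: negative values mean loss of peptide binding seen as reduced polarization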
Summary of the method: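 A drop in FITC polarization marked displacement of the FITC-tagged RGS12 GoLoco peptide (10 nM) from Gαi1 (50 nM). Compounds were incubated 10 min at room temperature in Tris pH 7.5 buffer containing 150 mM NaCl, 0.1 mM GDP and 0.05% NP40; unlabeled peptide titration served as control.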

[8] = target: Cytochrome P450 3A4 (Homo sapiens) (UniProt P08684); assay: qHTS Assay for Inhibitors and Substrates of Cytochrome P450 3A4 (AID 884); conditions: recombinant CYP3A4, Luciferin-PPXE luminescence; series mostly up to 57.1 µM; further: nearly all actives have a fitted effect of over 50% in size
Summary of the method: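 Luminescent readout of luciferin produced by CYP3A4 (20 nM) dealkylation of Luciferin-PPXE, 25 uM (its KM). NADPH-driven reaction ran 60 min at RT after 10 min compound preincubation; data scaled to 57 uM ketoconazole as 100% inhibition.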

[9] = target: Muscarinic acetylcholine receptor M1 (Rattus norvegicus) (UniProt P08482); assay: qHTS Assay for Antagonists of Acetylcholine Muscarinic M1 Receptor: Measurement of IP-One Response (AID 944); conditions: CHO-M1 cells, IP-One HTRF, antagonist mode; series mostly up to 46.1 µM; further: nearly all actives have a fitted effect of over 75% in size
Summary of the method: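 IP1 accumulation measured via TR-FRET between d2-IP1 and Eu-cryptate anti-IP1 antibody after carbachol (200 nM, EC80) stimulation for 30 min; rat M1-transfected CHO cells received compound 10 min before agonist.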

[10] = target: Pyruvate kinase (Leishmania mexicana) (UniProt Q27686); assay: qHTS Validation Assay for Inhibitors of Leishmania Mexicana Pyruvate Kinase (AID 945); conditions: purified L. mexicana pyruvate kinase, enzyme activity, E451W mutant enzyme; series mostly up to 57.5 µM
Summary of the method: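 LmPYK E451W 0.2 nM; 0.5 mM PEP, 0.1 mM ADP, 7 mM MgCl2, 50 mM KCl, imidazole pH 7.2, 0.01% Tween 20, 0.05% BSA; 1 h RT; PKLight luminescence; DMSO-normalized.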

[11] = target: Alpha-galactosidase A (Homo sapiens) (UniProt P06280); assay: Counterscreen for Glucocerebrosidase Inhibitors: qHTS Assay for Human alpha-Galactosidase at pH 4.5 (AID 992); conditions: purified enzyme, fluorogenic substrate; series mostly up to 76.9 µM
Summary of the method: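 Fluorogenic 4-MU alpha-D-galactoside (80 uM) hydrolysis, 2 nM enzyme, pH 4.5 citrate buffer + 0.005% Tween-20; 20 min RT; NaOH/glycine pH 10 stop; Ex365/Em440. Compounds titrated 0.7 nM–77 uM; Hill-equation AC50.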

[12] = target: alpha-glucosidase (Oryza sativa, rice) (UniProt Q653V4); assay: Counterscreen for Glucocerebrosidase Inhibitors: qHTS Assay for Rice alpha-Glucosidase at pH 5.0 (AID 997); conditions: rice alpha-glucosidase enzyme activity; series mostly up to 76.9 µM
Summary of the method: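 Endpoint fluorogenic assay at pH 5.0: compounds (0.7 nM to 77 uM) titrated against 4 nM rice enzyme and 400 uM 4-MU-alpha-glucoside for 20 min at room temperature; NaOH/glycine stop, read ex 365/em 440 nm, Hill-fitted AC50.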

[13] = target: DNA dC->dU-editing enzyme APOBEC-3G (Homo sapiens) (UniProt Q9HC16); assay: qHTS for inhibitors of Vif-A3G interactions: Validation (AID 588379); conditions: Vif-A3G protein interaction assay; series mostly up to 46.1 µM
Summary of the method: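 Yellow fluorescence (Ex 488, Em 500-530) of Vif-coexpressing HeLa A3G-eYFP cells, scanned by Acumen cytometer, reports blocked A3G degradation. Cells plated at 700/well overnight at 37 deg C before compound addition, then a further overnight compound incubation at 37 deg C.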

[14] = system: Zika virus NS2B-NS3 protease; assay: Primary screen GU AMC qHTS for Zika virus inhibitors (AID 1347154); conditions: Zika NS2B-NS3 unlinked protease, AMC fluorogenic substrate; series mostly up to 54.1 µM; further: nearly all actives have a fitted effect of over 70% in size
Summary of the method: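 Fluorogenic AMC-substrate cleavage by noncovalent NS2B-NS3 protease complex (25 nM, pH 8.0 Tris buffer with Tween 20) followed for 15 minutes at room temperature (~20% conversion). Percent inhibition from ex340/em450 signal change, fitted by 4-parameter Hill equation.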

[15] = Primary qHTS for small molecule stabilizers of the endoplasmic reticulum resident proteome: Secreted ER Calcium Modulated Protein (SERCaMP) assay (AID 1508630); conditions: SH-SY5Y GLuc-SERCaMP (Gaussia luciferase released on ER calcium loss) secretion, thapsigargin, luminescence; series mostly up to 38.4 µM
Summary of the method: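 The SH-SY5Y reporter protocol was run at 3 concentrations up to 38.3 uM (primary) or 11 concentrations (follow-up): 16 h compound, 100 nM thapsigargin for 4 h, then extracellular luciferase luminescence.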

[16] = NCATS anti-infectives library activity on HEK293 viability as a counter-qHTS vs the C. elegans viability qHTS (AID 1745854); conditions: HEK293 viability counter-screen; series mostly up to 41.8 µM
Summary of the method: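 Cytotoxicity counter-screen to a worm viability qHTS: CellTiter-Glo luminescence read 10 min after reagent addition. Compounds (final up to 41.7 uM, a 1:5 dilution series) incubated 24 hr at 37C with 1,500 HEK293 cells per well; digitonin control.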

[17] = NCATS anti-infectives library activity on the primary C. elegans qHTS viability assay (AID 1745855; calls by dose curve; further: potency means the concentration at half of the fitted maximal effect); conditions: C. elegans worm area imaging, day 7; series mostly up to 41.8 µM
Summary of the method: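 GFP read-out by 488 nm laser cytometry at day 0, 3 and 7, gated on object perimeter, area and peak intensity, scored viability of PE254-GFP-FLuc worms exposed to compound in S medium with bacterial capsules at 21 °C.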

[18] = target: Lysosomal acid glucosylceramidase (Homo sapiens) (UniProt P04062); assay: Glucocerebrosidase-p2 (AID 348; in the data active means potency below about 10 µM; further: potency means the concentration at half of the fitted maximal effect); conditions: purified GBA, blue fluorogenic substrate, 40 min
Summary of the method: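 Normal human glucocerebrosidase (0.2 nM) with blue fluorogenic substrate (80 uM final) in citrate/phosphate pH 5.9 with 10mM sodium taurocholate, 0.01% tween-20; 40 min RT, NaOH/glycine stop; fluorescence Ex 365/Em 440; AC50 from a titration from 0.6 nM upwards.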

[19] = AP1 Signaling Pathway (AID 357; active means well fitted curve in either direction with a large enough effect, not every such curve was filed as active;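 further: ME-180 reporter cells stimulated with EGF at its EC50 level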); conditions: ME-180 (cervical carcinoma) AP-1-bla reporter, EGF-induced, beta-lactamase ratio, 5 h; at 7.69 µM (top of the series)
Summary of the method: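 First, ME-180 AP-1-bla cells were cultured overnight at 37 °C in low-serum Opti-MEM. Next, titrated compounds with EC50 EGF were incubated 5 hours. Finally, CCF4 was added for 2.5 hours and the 460/530 nm ratio recorded.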

[20] = target: Mitogen-activated protein kinase 10 (Mus musculus) (UniProt Q61831); assay: JNK3 AlphaScreen Assay (AID 530; active means well fitted curve in either direction with a large enough effect, not every such curve was filed as active;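 further: kinase came from lysate of stimulated human HepG2 cells; signal reports phosphorylation of biotinylated GST-cJun 1-79 at Ser73 with 10 µM ATP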); conditions: JNK3 lysate, c-Jun phosphorylation; series mostly up to 57.1 µM
Summary of the method: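 qHTS titrations with 15 min compound pre-incubation before adding ATP (10 uM final). Read-out: AlphaScreen of Ser73-phosphorylated biotin-GST-cJun using HepG2 lysate JNK3 activated by IL-1β and TNFα.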

[21] = target: Cytochrome P450 2C19 (Homo sapiens) (UniProt P33261); assay: qHTS Assay for Inhibitors and Substrates of Cytochrome P450 2C19 (AID 899); conditions: recombinant CYP2C19, luciferin-H EGE luminescence; series mostly up to 57.1 µM; further: nearly all actives have a fitted effect of over 60% in size
Summary of the method: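 5nM enzyme + 10uM Luciferin-H EGE (=KM), 50mM KPO4; cpd pin-transferred, 10 min 37C; NADPH regen, 60 min 37C; stopped w/ luciferin detection reagent, 20 min; luminescence. Normalized to 57uM ketoconazole (AC100).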

[22] = target: Glutathione peroxidase 1 (Homo sapiens) (UniProt P07203); assay: Primary qHTS Assay for Inhibitors of Recombinant Selenoprotein Glutathione Peroxidase 1 (GPX1) (AID 1845191); conditions: recombinant GPX1, GR-coupled NADPH fluorescence, 15 min; series mostly up to 48.8 µM; further: nearly all actives have a fitted effect of over 65% in size
Summary of the method: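 NADPH consumption tracked by fluorescence at 340/450 nm between t=0 and t=15 min, room temperature. Final mix: 10 nM GPX1, 100 nM glutathione reductase, 1 mM GSH, 0.5 mM NADPH, 0.5 mM cumene hydroperoxide, 0.01% BSA; 30 min compound–enzyme preincubation.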

[23] = target: Rap guanine nucleotide exchange factor 3 (Homo sapiens) (UniProt O95398); assay: Confirmatory qHTS for agonist of cAMP-regulated guanine nucleotide exchange factor 3 (EPAC1) (AID 1645881); conditions: EPAC1 Rap1B BODIPY-GDP exchange fluorescence, 100% = cAMP control response; series mostly up to 154 µM;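 further: EPAC1 catalysed release of BODIPY-GDP from Rap1B seen as fluorescence loss; nearly all actives have a fitted effect of over 75% in size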
[24] = target: Rap guanine nucleotide exchange factor 4 (Homo sapiens) (UniProt Q8WZA2); assay: Confirmatory qHTS for agonist of cAMP-regulated guanine nucleotide exchange factor 4 (EPAC2) (AID 1645884); conditions: EPAC2 GEF activity, Rap1B-BODIPY-GDP fluorescence, percent relative to cAMP agonist control; series mostly up to 154 µM;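 further: nucleotide exchange releases bodipy-GDP from Rap1 and this lowers its fluorescence; nearly all actives have a fitted effect of over 65% in size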

Cytochrome P450 1A2 (Homo sapiens), sequence (P05177 whole entry, looked up): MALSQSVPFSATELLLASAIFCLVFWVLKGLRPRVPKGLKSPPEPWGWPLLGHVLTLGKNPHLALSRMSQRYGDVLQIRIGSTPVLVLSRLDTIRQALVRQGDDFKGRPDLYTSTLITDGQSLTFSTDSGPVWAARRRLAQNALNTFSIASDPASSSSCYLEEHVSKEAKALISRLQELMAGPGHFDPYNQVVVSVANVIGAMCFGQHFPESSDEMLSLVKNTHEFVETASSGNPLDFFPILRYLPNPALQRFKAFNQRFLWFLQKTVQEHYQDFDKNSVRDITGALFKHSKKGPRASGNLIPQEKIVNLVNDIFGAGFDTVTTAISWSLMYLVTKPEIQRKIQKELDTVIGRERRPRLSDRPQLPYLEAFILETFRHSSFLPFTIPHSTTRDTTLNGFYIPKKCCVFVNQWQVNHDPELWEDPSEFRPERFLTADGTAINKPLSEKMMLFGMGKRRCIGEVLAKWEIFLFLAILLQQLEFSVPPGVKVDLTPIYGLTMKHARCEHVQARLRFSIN
Glucocorticoid receptor (Homo sapiens), sequence (P04150 whole entry, looked up, the tested form may be a part): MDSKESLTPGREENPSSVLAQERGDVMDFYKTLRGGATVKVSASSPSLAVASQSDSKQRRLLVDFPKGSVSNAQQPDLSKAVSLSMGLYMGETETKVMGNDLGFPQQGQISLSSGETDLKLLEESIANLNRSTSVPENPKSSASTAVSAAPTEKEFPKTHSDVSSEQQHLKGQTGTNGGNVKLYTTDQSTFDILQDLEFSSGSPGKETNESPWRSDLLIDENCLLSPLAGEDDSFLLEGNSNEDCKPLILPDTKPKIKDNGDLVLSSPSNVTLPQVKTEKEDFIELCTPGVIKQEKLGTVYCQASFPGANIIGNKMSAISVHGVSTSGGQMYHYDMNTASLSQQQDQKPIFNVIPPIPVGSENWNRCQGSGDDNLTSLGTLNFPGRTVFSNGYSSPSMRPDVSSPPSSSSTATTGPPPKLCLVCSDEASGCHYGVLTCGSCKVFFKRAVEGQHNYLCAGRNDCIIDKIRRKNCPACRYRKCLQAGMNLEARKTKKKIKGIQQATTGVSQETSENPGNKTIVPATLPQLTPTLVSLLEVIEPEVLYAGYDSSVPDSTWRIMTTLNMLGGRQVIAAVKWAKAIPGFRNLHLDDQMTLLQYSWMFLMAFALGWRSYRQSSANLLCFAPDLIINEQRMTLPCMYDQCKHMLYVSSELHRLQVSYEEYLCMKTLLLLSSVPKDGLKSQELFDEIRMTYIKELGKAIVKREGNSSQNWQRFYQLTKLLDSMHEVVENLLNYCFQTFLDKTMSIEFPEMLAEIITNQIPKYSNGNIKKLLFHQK
3',5'-cyclic-AMP phosphodiesterase 4B (Homo sapiens), sequence (Q07343 whole entry, looked up): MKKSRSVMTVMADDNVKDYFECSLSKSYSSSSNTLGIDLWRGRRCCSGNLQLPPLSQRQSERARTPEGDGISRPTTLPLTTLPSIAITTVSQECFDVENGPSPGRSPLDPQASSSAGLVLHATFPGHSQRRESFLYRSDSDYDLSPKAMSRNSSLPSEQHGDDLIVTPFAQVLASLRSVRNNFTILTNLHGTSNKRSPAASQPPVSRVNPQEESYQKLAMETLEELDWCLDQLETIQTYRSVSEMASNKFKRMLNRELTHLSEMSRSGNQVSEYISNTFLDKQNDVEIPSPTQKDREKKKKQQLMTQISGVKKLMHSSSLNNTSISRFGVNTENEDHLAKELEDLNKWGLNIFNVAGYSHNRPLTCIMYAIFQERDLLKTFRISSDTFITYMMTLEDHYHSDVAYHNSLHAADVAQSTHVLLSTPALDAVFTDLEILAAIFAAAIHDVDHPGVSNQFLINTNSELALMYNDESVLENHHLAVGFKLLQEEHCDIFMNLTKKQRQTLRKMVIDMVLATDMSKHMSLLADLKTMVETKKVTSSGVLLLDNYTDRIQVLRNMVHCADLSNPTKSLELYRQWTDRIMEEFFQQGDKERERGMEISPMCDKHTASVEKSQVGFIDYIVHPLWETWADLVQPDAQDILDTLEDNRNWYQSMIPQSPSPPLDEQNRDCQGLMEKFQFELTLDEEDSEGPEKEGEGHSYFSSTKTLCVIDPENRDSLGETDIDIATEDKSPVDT
DNA dC->dU-editing enzyme APOBEC-3G (Homo sapiens), sequence (Q9HC16 whole entry, looked up): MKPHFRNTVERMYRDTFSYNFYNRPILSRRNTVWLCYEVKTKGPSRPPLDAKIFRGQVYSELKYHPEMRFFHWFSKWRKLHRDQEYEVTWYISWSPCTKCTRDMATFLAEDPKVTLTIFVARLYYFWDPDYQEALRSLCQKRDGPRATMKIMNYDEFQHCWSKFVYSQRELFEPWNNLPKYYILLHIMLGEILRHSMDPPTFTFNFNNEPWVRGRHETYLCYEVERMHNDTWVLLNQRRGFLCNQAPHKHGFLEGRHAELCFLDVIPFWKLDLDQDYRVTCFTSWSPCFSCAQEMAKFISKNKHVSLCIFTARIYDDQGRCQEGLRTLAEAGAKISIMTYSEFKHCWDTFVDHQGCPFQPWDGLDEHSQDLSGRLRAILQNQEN
Guanine nucleotide-binding protein G(i) subunit alpha-1 (Homo sapiens), sequence (P63096 whole entry, looked up): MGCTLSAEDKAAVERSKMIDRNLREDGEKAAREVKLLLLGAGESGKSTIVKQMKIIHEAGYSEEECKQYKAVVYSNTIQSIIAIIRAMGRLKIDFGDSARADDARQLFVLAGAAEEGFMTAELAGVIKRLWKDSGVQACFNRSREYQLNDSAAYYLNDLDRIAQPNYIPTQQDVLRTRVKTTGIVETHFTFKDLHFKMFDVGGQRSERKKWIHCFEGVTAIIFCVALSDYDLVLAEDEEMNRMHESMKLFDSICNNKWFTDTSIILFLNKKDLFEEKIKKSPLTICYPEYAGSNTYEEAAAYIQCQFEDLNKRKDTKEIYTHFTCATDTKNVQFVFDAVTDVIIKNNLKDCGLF
Cytochrome P450 2C19 (Homo sapiens), sequence (P33261 whole entry, looked up): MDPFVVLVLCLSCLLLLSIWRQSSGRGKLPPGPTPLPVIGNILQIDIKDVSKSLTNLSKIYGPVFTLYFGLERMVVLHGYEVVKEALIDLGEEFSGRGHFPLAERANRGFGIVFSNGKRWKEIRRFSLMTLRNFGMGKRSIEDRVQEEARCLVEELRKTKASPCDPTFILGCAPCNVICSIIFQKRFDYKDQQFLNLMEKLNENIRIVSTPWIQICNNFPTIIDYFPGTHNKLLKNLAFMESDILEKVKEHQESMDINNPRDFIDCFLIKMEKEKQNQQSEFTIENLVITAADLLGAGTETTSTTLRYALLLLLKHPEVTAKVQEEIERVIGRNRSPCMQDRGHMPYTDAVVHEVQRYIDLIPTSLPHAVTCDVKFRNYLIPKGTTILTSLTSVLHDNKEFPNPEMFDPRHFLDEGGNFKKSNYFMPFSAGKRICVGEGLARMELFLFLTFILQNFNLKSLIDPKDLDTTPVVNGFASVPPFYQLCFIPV
Alpha-galactosidase A (Homo sapiens), sequence (P06280 whole entry, looked up): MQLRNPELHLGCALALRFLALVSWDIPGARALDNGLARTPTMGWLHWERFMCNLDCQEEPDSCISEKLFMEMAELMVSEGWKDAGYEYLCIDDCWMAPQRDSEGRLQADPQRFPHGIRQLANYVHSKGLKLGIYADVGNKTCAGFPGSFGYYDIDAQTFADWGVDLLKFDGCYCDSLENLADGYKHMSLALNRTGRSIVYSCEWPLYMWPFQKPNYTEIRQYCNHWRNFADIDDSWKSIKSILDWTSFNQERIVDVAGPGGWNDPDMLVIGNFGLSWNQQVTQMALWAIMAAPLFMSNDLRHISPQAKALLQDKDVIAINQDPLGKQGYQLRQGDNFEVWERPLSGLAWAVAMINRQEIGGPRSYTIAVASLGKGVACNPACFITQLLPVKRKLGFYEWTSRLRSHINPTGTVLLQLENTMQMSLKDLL
Muscarinic acetylcholine receptor M1 (Rattus norvegicus), sequence (P08482 whole entry, looked up): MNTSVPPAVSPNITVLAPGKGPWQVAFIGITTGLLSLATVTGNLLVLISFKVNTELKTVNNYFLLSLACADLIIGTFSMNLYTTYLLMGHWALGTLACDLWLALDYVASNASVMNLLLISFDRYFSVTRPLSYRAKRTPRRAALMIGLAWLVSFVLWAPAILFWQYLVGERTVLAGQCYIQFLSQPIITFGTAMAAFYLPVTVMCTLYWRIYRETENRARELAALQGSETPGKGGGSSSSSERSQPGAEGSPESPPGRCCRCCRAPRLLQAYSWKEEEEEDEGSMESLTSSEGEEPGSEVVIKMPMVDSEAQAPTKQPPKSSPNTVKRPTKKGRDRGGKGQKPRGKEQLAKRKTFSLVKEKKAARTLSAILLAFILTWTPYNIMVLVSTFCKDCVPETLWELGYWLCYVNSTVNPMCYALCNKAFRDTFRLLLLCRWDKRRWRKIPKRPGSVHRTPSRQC
Cytochrome P450 3A4 (Homo sapiens), sequence (P08684 whole entry, looked up): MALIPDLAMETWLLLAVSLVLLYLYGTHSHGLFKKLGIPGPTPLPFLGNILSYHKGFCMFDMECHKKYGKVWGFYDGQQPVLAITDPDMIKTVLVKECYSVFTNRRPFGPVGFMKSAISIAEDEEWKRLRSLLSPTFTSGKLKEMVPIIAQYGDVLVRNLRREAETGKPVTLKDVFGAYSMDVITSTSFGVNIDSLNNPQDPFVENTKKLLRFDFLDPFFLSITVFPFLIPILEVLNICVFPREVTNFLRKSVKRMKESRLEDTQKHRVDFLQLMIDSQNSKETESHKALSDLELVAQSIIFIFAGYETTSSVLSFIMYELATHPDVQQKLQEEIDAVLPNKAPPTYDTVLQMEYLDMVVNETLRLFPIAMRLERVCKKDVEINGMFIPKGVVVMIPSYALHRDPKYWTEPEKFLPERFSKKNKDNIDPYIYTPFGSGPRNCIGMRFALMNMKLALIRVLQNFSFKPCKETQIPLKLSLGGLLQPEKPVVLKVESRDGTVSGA
Glutathione peroxidase 1 (Homo sapiens), sequence (P07203 whole entry, looked up): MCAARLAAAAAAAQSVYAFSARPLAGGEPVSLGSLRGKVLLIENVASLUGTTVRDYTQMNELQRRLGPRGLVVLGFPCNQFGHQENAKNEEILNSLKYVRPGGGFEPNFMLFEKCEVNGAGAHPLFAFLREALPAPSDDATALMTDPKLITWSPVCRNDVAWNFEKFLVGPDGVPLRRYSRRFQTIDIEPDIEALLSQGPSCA

Q: Which Potency [1] does the source give for `Cc1cccc([C@@H]2CN(C)CCc3c2cc(O)c(O)c3Cl)c1` here?
A: inactive

Q: What about the activity change, negative = inhibition ([2]; at 38 µM (top of the series)) of the same compound?
A: -15%

Q: And the activity, negative = inhibition ([3]; at 38 µM (top of the series))?
A: 11.4%

Q: And the Potency [4]?
A: > 46 µM

Q: And the Potency [5]?
A: > 46 µM

Q: And the Potency [6]?
A: inactive

Q: And the outcome [7]?
A: inactive

Q: What about the Potency [8] of the same compound?
A: inactive

Q: What about the Potency [9] of the same compound?
A: inactive

Q: And the Potency [10]?
A: inactive

Q: And the outcome [11]?
A: inactive

Q: What about the outcome [12] of the same compound?
A: inactive

Q: What about the Potency [13] of the same compound?
A: inactive

Q: And the Potency [14]?
A: inactive

Q: And the Potency [15]?
A: inactive

Q: For `N#CC(=C(/N)Sc1ccccc1N)/C(C#N)=C(\N)Sc1ccccc1N`, which Potency [14] is on record?
A: inactive

Q: What about the Potency [15] of the same compound?
A: inactive

Q: What about the outcome [16] of the same compound?
A: inactive

Q: And the Potency [17]?
A: 5.15 µM (active)

Q: With `C[C@@H](C[C@H](N)C(=O)O)C(=O)O` as the compound, how does the Potency [18] read?
A: > 11.4 µM

Q: And the activity change, negative = inhibition [19]?
A: -5.85%

Q: What about the activity change, negative = inhibition [1] of the same compound?
A: -18.7% [at 11.4 µM]

Q: What about the activity change, negative = inhibition ([2]; at 7.69 µM (top of the series)) of the same compound?
A: 21.8%

Q: And the activity, negative = inhibition ([3]; at 7.69 µM (top of the series))?
A: 15.7%

Q: What about the Potency [4] of the same compound?
A: > 46 µM

Q: And the Potency [5]?
A: > 9.22 µM

Q: What about the activity change, negative = inhibition [20] of the same compound?
A: -4.43% [at 11.4 µM]

Q: What about the Potency [6] of the same compound?
A: inactive

Q: What about the activity, negative = inhibition [21] of the same compound?
A: 46.1% [at 11.4 µM]

Q: What about the Potency [14] of the same compound?
A: inactive

Q: And the Potency [15]?
A: inactive

Q: With `CCCCCCCCCCCCCCCC(=O)N[C@H](CN1CCOCC1)[C@H](O)c1ccccc1` as the compound, how does the activity change, negative = inhibition [14] read?
A: 6.98% [at 6.83 µM]

Q: And the activity change, negative = inhibition [15]?
A: 2.84% [at 3.88 µM]

Q: What about the Potency [22] of the same compound?
A: inactive

Q: Which results are given for `CC(C)[C@H](CO)Nc1nc(Nc2cc(N)cc(Cl)c2)c2ncn(C(C)C)c2n1`?
A: Potency [1]: 0.501 µM (active); Potency [4]: > 46 µM; Potency [5]: > 46 µM; Potency [13]: inactive; Potency [14]: inactive; Potency [15]: inactive; outcome [23]: inactive; outcome [24]: inactive
